# A selection: hits, their analogues and other compounds. The true share with any hit is near 8%.
# Coupling enz: coupling enzyme interference in Giardia aldolase counter-screen; coupling enzyme system counterscreen, AmpLite Red fluorescence; 0.67% of 290,000 active; AID 2472; activity change, negative = inhibition, % at 58.2 µM, hits read low; in the data active means activity change below about -30%
#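 Counterscreen lacking aldolase: glyceraldehyde-3-phosphate coupling-enzyme reagent preincubated 10 min at RT with compound (at 57.5 uM final), then substrate/coupling system with AmpLite Red added; fluorescence read at 525/598 nm after 20 min RT.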
# TSHR antagonist: blocks TSH signaling through the human TSH receptor; P16473; TSHR-expressing cells, TSH-stimulated cAMP HTRF, 2 h; stronger effect = lower value; activity change, negative = inhibition, % at 11.5 µM; 0.2% of 330,000 active;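 active means activity change below a set negative limit, meaning inhibition stronger than a set level, cut at about -70% in these data; inconclusive means activity change between two set negative limits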
# Target sequence (P16473 whole entry, looked up): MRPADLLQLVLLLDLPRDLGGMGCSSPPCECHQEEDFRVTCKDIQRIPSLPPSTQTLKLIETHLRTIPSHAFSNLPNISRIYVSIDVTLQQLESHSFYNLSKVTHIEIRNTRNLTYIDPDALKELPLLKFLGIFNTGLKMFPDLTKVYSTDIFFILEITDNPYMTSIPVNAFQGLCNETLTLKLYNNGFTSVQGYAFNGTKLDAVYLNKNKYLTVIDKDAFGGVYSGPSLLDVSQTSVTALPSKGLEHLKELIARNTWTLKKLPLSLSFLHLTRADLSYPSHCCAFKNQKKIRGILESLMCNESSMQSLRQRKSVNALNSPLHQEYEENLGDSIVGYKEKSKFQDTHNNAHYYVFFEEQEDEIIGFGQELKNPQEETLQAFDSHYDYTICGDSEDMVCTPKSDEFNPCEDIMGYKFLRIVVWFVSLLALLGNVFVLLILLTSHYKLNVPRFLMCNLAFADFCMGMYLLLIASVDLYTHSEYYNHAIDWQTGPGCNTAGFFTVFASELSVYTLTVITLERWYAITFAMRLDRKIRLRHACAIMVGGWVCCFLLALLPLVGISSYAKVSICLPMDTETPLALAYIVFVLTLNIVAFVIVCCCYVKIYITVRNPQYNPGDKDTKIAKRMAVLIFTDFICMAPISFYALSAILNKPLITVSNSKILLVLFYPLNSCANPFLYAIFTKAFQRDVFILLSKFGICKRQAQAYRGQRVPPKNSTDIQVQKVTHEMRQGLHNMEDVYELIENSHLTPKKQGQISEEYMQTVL
#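 TSHR-expressing cells, 200/well, pre-treated with compound, then stimulated with EC80 TSH (4nM final) for 2 hours at 37 deg C. cAMP measured by competitive HTRF: anti-cAMP cryptate antibody in lysis buffer plus cAMP-d2, read after 30 minutes at room temperature.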
# ELG1 repair inh: inhibitors of ELG1-dependent DNA repair in HEK293T cells. HEK293T ELG1-luciferase reporter, luminescence, 16 h; DNA damage induced by 5-fluorouridine. Potency, µM (doses to about 46.1 µM), without a hit: at the top dose activity change, negative = inhibition, most hits filed as inhibitors. 2.3% of 330,000 active. AID 504467; further: potency means the concentration at half of the fitted maximal effect; nearly all actives have a fitted effect of over 55% in size
#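 Quantitative HTS, concentration-response format. 2,000 cells/well co-treated with 5-fluorouridine and compound, 16 hr in 5% CO2 at 37 °C; ONE-Glo luminescence read after 30 min.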
# VP16 counter: inhibits Gal4-VP16 luciferase reporter, ROR gamma counter-screen | Potency, µM (titrated, usually from 53.6 µM), for the others: at the top dose activity, negative = inhibition, most hits filed as inhibitors | 3.5% of 310,000 active | AID 2546 | Drosophila S2 Gal4-VP16 UAS-luciferase, luminescence, 20 h;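 further: Gal4-VP16 expression switched on by copper sulfate through the metallothionein promoter; potency means the concentration at half of the fitted maximal effect; nearly all actives have a fitted effect of over 50% in size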
# RORg inh: ROR gamma (mouse) transcription inhibition; P51450; Drosophila S2 Gal4-RORgamma UAS-luciferase reporter, 20 h; 5.4% of 310,000 active; Potency, µM (top dose mostly 53.6 µM), for inactives: top-dose activity change, negative = inhibition, usual class: inhibitors; AID 2551; further: potency means the concentration at half of the fitted maximal effect; nearly all actives have a fitted effect of over 60% in size
#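 ROR gamma transcriptional activity was tracked as Gal4-UAS luciferase output in stably transfected Drosophila Schneider cells, with compound added 1 hr before 700 uM copper sulfate induction and a 20 hr ambient-temperature incubation.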
# * hit, by the source's call; u = inconclusive; x = not tested or not shown; [ ] = remark or other dose. Unless noted, the call rests on the fitted dose curve; in most records, active means well fitted curve in the direction sought with a large enough effect; inconclusive means small, poorly fitted or top-dose-only effect, or another doubt; inactive means no such curve, though single readings can be large; an effect the other way counts as inactive or inconclusive. On the % scale 0 is the no-effect control and ±100 the full control effect.
SMILES,Coupling enz,TSHR antagonist,ELG1 repair inh,VP16 counter,RORg inh
O=C(NC(=S)NC(=O)c1ccccc1F)c1ccccc1F,-1,0,u,5.6µM*,u
COc1ccc2nc(/C(C#N)=C\c3ccc(Oc4ccc([N+](=O)[O-])cn4)cc3)[nH]c2c1,0,-12,-17%,u,u
CCc1ccc(NC(=O)CSc2nnc(C)c(=O)n2N)cc1,x,2,u,0%,5%
N#CCc1nc2n(n1)Cc1ccccc1-2,-1,7,3%,-6%,1%
c1ccc2nc(-c3ccc(N4CCOCC4)cc3)ccc2c1,-6,-1,u,1.3µM*,1.4µM*
Cc1cc(NC(=O)c2ccccc2F)n(-c2nc3ccccc3[nH]2)n1,1,-10,16µM*,4.5µM*,1.1µM*
CCOC(=O)[C@@H]1[C@H]2COc3ccccc3[C@H]2N2C(=O)N(c3ccc(Cl)cc3)C(=O)[C@]12C,-2,-3,2%,-1%,23%
CC[C@H](CO)NCCN[C@@H](CC)CO,3,x,x,-10%[17 µM],13%[2.98 µM]
COc1cccc(NC(=O)CN(C)C(=O)c2cccnc2Sc2ccc(C)c(C)c2)c1,x,7,u,x,x
CCOc1ccc(/C=C2\C(=O)c3ccccc3OC2c2ccccc2)cc1 (stereo not given),0,-7,5%,-5%,3%
O=C(N/N=C/c1c[nH]c2ccccc12)c1[nH]c2ccc(Br)cc2c1-c1ccccc1,2,12,17%,u,16µM*
COc1ccc2c(Cl)c(C(=O)N/N=C/c3c(C)[nH]c4ccccc34)sc2c1,0,15,23µM*,-27%,-23%
COc1cccc(N=c2oc3ccc(OC)cc3cc2-c2nc3ccccc3[nH]2)c1,1,x,x,-26%,14µM*
CN(C)c1ccc(-c2nnn(CC(=O)Nc3ccccc3N3CCOCC3)n2)cc1,-7,-8,15µM*,-10%,27%
O=C1CCCC/C1=C/Nc1cccc(C(F)(F)F)c1,-20,-1,u,-6%[10 µM],u
CCC1=NN(C(=O)CCc2ccccc2O)C(O)(C(F)(F)F)C1 (stereo not given),0,17,13%,u,10µM*
Cc1ccccc1C(=O)Oc1ccc(Br)cc1C(=S)N1CCCC1,x,-30,-12%,u,11µM*
O=C(CCCN1C(=O)/C(=C\c2ccco2)SC1=S)Nc1ccc2ccccc2c1,-9,-12,10%,10µM*,13µM*
Cc1ccc2[nH]c(=O)c3cc(C(=O)N4CCN(C(=O)c5ccco5)CC4)sc3c2c1,1,5,16µM*,7%,27%
CCN(CC1CCCN(CCc2cccc(OC)c2)C1)C(=O)c1ccoc1C (stereo not given),x,-2,-3%,-1%,0%
CC1(C)CCC=[N+]1[O-],x,6,x,x,x
COc1ccc(NC(=O)Cn2cc(S(=O)(=O)Cc3ccccc3)c3ccccc32)c(OC)c1,-6,-5,15µM*,16%,38%
CCOC(=O)c1ccc(NC(=O)c2nc[nH]c2C(=O)NC)cc1,-1,2,u,-28%,10µM*
CCN(CC)S(=O)(=O)c1ccc(-c2csc(C)n2)s1,1,2,-1%,-12%,12%
CCOc1cc(N2CCOCC2)c(OCC)cc1NC(=O)CSc1cccc[n+]1[O-],-33*,2,3%,-5%,u
SMILES,Coupling enz,TSHR antagonist,ELG1 repair inh,VP16 counter,RORg inh
Cc1nnc(C)c2c(C)n(C(C)c3ccccc3)c(C)c12 (stereo not given),-33*,-5,-18%,-8%,-2%
COc1cc2oc(=O)cc(-c3cccc(-c4cccc(C)c4)c3)c2c(OC)c1OC,0,-13,21µM*,-4%,10%
N#Cc1ccc(COC(=O)c2cnc(Cl)c(Cl)c2)cc1,-5,13,u,5%,1%
CCOC(=O)[C@@H]1[C@H]2COc3cc(OC)ccc3[C@@H]2N2C(=O)N(c3ccc(C(F)(F)F)cc3)C(=O)[C@@]12C,-5,-24,2%,4%,u
CN(C)S(=O)(=O)c1cccc(NC(=O)c2cc(-c3cccs3)nc3ccccc23)c1,1,u,7.3µM*,-5%,26%
O=C1N/C(=C\c2ccc(O)cc2)C(=O)c2ccccc21,-31*,6,15%,10µM*,u
